Reference: PubChem BioAssay (NCATS)
Results filed as inconclusive are left out. Calls of active or inactive are those of the source. Calls come from the whole dose curve.
Potency is the fitted concentration of half-maximal effect.

Experiment: Cell Viability - SK-N-SH (AID 435);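 note: compound exposure lasted 40 h at 37 °C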
Conditions: SK-N-SH neuroblastoma cell viability qHTS
Description: NIH Chemical Genomics Center [NCGC]
NIH Molecular Libraries Screening Centers Network [MLSCN]
National Institutes of Environmental Health Sciences [NIEHS]
National Toxicology Program [NTP]
We have developed a 1536-well cell-based assay for quantitative high throughput screening (qHTS) against a number of cell lines to determine in vitro cytotoxicity of small molecules. This particular assay uses the SK-N-SH cell line which is derived from human neuroblastoma.
NCGC Assay Protocol Summary:
The CellTiter-Glo luminescent cell viability assay (Promega) is a homogeneous method to measure the number of viable cells in culture. The end point readout of this assay is based on quantitation of intracellular ATP, an indicator of metabolic activity, using the luciferase reaction. Luciferase catalyzes the oxidation of beetle Luciferin to oxyluciferin and light in the presence of ATP. The luminescent signal is proportional to amount of ATP present.
Using the CellTiter-Glo luminescent cell viability assay, the amount of cellular ATP was measured in the SK-N-SH cell line with complete culture medium following compound treatment for 40 hours. The assay was performed in opaque white Kalypsys 1536-well plates. In the screen, tamoxifen and doxorubicin were used as positive controls. Library compounds were measured for their ability to cause acute toxicity in the cell line, as reflected by a decrease in intracellular ATP levels, in a concentration-dependent manner. Data were normalized to the controls for basal activity (DMSO only) and 100% inhibition (100 uM tamoxifen). AC50 values were determined from concentration-response data modeled with the standard Hill equation.
qHTS protocol fo CellTiter Glo SK-N-SH cellular assay
[Step] [Parameter] [Value] [Description]
1. Reagent; 5 uL; 1500 SK-N-SH cells/well
2. Time; 5 hr; 37 °C incubation
4. Controls; 23 nL; Tamoxifen 0.34 uM to 100 uM & Doxorubicin 0.02 nM to 100 uM
5. Time; 40 hr; 37 °C incubation
6. Reagent; 5 uL; CellTiter Glo reagent
7. Time; 20 min; Room Temperature
8. Detection; Luminescence; Viewlux plate reader
Keywords: cell viability, cytotoxicity, SK-N-SH cell line, luminescence, NTPHTS, NTPHTS_NCGC, NIEHS, EPA, DSSTox, MLSMR, MLSCN, NIH Roadmap, qHTS, NCGC
For `Cc1ncc([N+](=O)[O-])n1CCO`, the Potency was > 92 µM (inactive). With `CC(=O)Oc1ccccc1C(=O)Nc1ncc([N+](=O)[O-])s1` the Potency was 20.7 µM (active). With `Cc1noc(NS(=O)(=O)c2ccc(N)cc2)c1C` the Potency was > 92 µM (inactive). In the case of `CCc1cc(C(N)=S)ccn1`, the Potency is reported as > 92 µM (inactive). In the case of `NC(N)=NC(N)=NCCc1ccccc1`, the Potency is reported as > 92 µM (inactive). In the case of `O=C(O)c1cc(=O)[nH]c(=O)[nH]1`, the Potency is reported as > 92 µM (inactive). In the case of `Cc1cc(NS(=O)(=O)c2ccc(N)cc2)no1`, the Potency is reported as > 92 µM (inactive). For `COc1ccc2cc3[n+](cc2c1OC)CCc1cc2c(cc1-3)OCO2`, the Potency was > 92 µM (inactive). For `CN(C)c1ccc(C(=C2C=CC(=[N+](C)C)C=C2)c2ccc(N(C)C)cc2)cc1`, the Potency was 1.8 µM (active). In the case of `O=C(N[C@H](CO)[C@H](O)c1ccc([N+](=O)[O-])cc1)C(Cl)Cl`, the Potency is reported as > 92 µM (inactive). In the case of `Cc1ccnc2c1NC(=O)c1cccnc1N2C1CC1`, the Potency is reported as > 92 µM (inactive). In the case of `C[C@]12C=CC(=O)C=C1CC[C@@H]1[C@@H]2C(=O)C[C@@]2(C)[C@H]1CC[C@]2(O)C(=O)CO`, the Potency is reported as > 92 µM (inactive). In the case of `N=C(N)c1ccc(OCCCCCOc2ccc(C(=N)N)cc2)cc1`, the Potency is reported as > 92 µM (inactive). For `CC(=O)[C@H]1CC[C@H]2[C@@H]3CCC4=CC(=O)CC[C@]4(C)[C@H]3CC[C@]12C`, the Potency was > 92 µM (inactive). With `NNC(=O)c1ccncc1` the Potency was > 92 µM (inactive). For `CC1=NN(c2ccccc2)C(=O)C1`, the Potency was > 92 µM (inactive). For `Cc1nnc(NS(=O)(=O)c2ccc(N)cc2)s1`, the Potency was > 92 µM (inactive).
